PubChem BioAssay (Tox21)
Records with an inconclusive call do not appear. The source made the active and inactive calls. The call rests on the fitted dose curve; in most records, active means well fitted cell-killing curve with a large enough effect in the repeat runs; inconclusive means weak or mixed curves, or effect the other way; inactive means flat fitted curve, though single readings scatter.

Test: cAMP Responsive Elements (CRE) small molecule agonists, cell-based qHTS assay: qHTS cell viability counter screen (AID 2060914);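 further: viability read after 3 h of compound exposure; nearly all actives have a fitted effect of over 50% in size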
Settings: CRE-bla HEK293T viability, CellTiter-Glo luminescence, 5 h; series mostly up to 92.4 µM; activity change, negative = cytotoxicity: at the top concentration
Text: National Center for Advancing Translational Sciences [NCATS]
Division of Preclinical Innovation [DPI]
U.S. Environmental Protection Agency [EPA]
National Institutes of Environmental Health Sciences [NIEHS]
National Toxicology Program [NTP]
U.S. Food and Drug Administration [FDA]
CREB (cyclic-AMP Responsive Element Binding Protein) is a cellular transcription factor. It binds to certain DNA sequences called cAMP Responsive Elements (CRE) and regulates the transcription of the genes. […] This cell line can be used to find agonists/antagonists of the cyclic AMP signaling pathway. The activation of the report gene under culture conditions can be detected by fluorescence intensity. This cell line has been used to screen the Tox21 10K compound library to identify agonists that induce oxidative stress. The cytotoxicity of the Tox21 compound library against the CRE-bla cell line was tested in parallel by measuring the cell viability using CellTiter-Glo assay (Promega, Madison, WI) in the same wells.
Tox21 Assay Protocol Summary:
CRE-bla Hek 293T cells were suspended in assay medium (DMEM containing 10% dialyzed FBS, 0.1 mM NEAA, 1 mM sodium pyruvate and 25 mM HEPES) and dispensed at 2,000 cells/5 uL /well into 1536-well black wall/clear bottom plates using a Multidrop Combi (ThermoFisher Scientific, Waltham, MA) dispenser. After the assay plates were incubated at 37 C/5% CO2 for 18 hrs, 23 nL of compounds dissolved in DMSO, positive controls or DMSO only was transferred to the assay plate by a pintool workstation (Kalypsys, San Diego, CA). After the plates were incubated at 37 C/5% CO2 for 3 hrs, 1 uL of LiveBLAzer B/G FRET substrate (Invitrogen, Carlsbad, CA) was added to each well using Bioraptr Flying Reagent Dispenser (FRD, Aurora Discovery, San Diego, CA). The plates were incubated at room temperature for 2 h, then fluorescence intensities were measured using an Envision plate reader (PerkinElmer, Shelton, CT) at Excitation 405nm, Emission 460nm and 530nm. The % activity was determined from the ratio of 460nm/530nm. For cell viability readout that measures cytotoxicity, 4 uL /well of CellTiter-Glo reagent was added into the assay plates using Bioraptr FRD. After 30 min incubation at room temperature, the luminescence intensity in the assay plates was measured using a ViewLux (PerkinElmer, Shelton, CT) plate reader.
On the % scale 0 is the no-effect control and ±100 the full control effect.

Row | Structure (SMILES) | activity change, negative = cytotoxicity | Potency
1 | CCCCCSCCCCC | 0.495% (inactive) | –
2 | COc1ccc(N)c(OC)c1 | – | inactive
3 | CCCCCCCCCCOCC(O)CN (stereo not given) | 2.96% [at 42.5 µM] (inactive) | –
4 | O=C1CC2(CCCC2)CC(=O)N1CCNCC1COc2ccccc2O1 (stereo not given) | 8.76% [at 42.5 µM] (inactive) | –
5 | CC(C)=CCC[C@H](C)CCO | 12.8% (inactive) | –
6 | Cc1c(C)n(Cc2ccccc2)c2ccc(C(=O)OCCN(C)C)cc12 | -6.46% [at 42.5 µM] (inactive) | –
7 | CC(=O)OCCC1CCCCC1 | 11.2% (inactive) | –
8 | C=CCCCCCCCCCCCCCC | -8.5% [at 18.9 µM] (inactive) | –
9 | COc1cc(/C=C/C(N)=O)cc(OC)c1OC | 7.78% [at 42.5 µM] (inactive) | –
10 | CCOc1ccccc1OCC1CNCCO1 (stereo not given) | 9.29% [at 42.5 µM] (inactive) | –
11 | N[C@@H](CSSC[C@H](N)C(=O)O)C(=O)O | 11.2% [at 0.349 µM] (inactive) | –
12 | CCOC(=O)O[C@]1(C(=O)OCCl)CC[C@H]2[C@@H]3CCC4=CC(=O)C=C[C@]4(C)[C@H]3[C@@H](O)C[C@@]21C | 5.79% [at 42.5 µM] (inactive) | –
13 | O=C(Oc1ccccc1)c1ccc2ccccc2c1O | -17.8% (inactive) | –
14 | CCN1C(=O)c2ccccc2C1Nc1ccc(OCCN2CCCCC2)cc1 (stereo not given) | 9.4% [at 42.5 µM] (inactive) | –
15 | O=C1CCCCO1 | 6.48% (inactive) | –
16 | CCCCCCCCCCCCCOS(=O)(=O)O | -22.9% (inactive) | –
17 | CCCCCCCC/C=C\CCCCCCCC(=O)OC(CO)CO | 8.09% (inactive) | –
18 | CC(C)NCC(O)c1ccc(NS(C)(=O)=O)cc1 (stereo not given) | 1.39% (inactive) | –
19 | OC(Cn1cncn1)(Cn1cncn1)c1ccc(F)cc1F | – | inactive
20 | COc1c(C)c2c(c(O)c1C/C=C(\C)CCC(=O)O)C(=O)OC2 | -1.03% [at 42.5 µM] (inactive) | –

Row | Structure (SMILES) | activity change, negative = cytotoxicity | Potency
21 | CCCCCCOc1cc(C)c(O)c(C)c1C | -21.4% (inactive) | –
22 | CC(C)(C)NC[C@H](O)COc1nsnc1N1CCOCC1 | – | inactive
23 | NC(=O)c1cnccn1 | – | inactive
24 | CN1CCCCC1CCN1c2ccccc2Sc2ccc(S(C)=O)cc21 (stereo not given) | 10.8% [at 42.5 µM] (inactive) | –
25 | COc1cc(C(=O)OC(COCCC(C)C)CN2CCOCC2)cc(OC)c1OC (stereo not given) | -6.77% [at 42.5 µM] (inactive) | –
26 | COc1ccc(CCN(C)CCCN2CCc3cc(OC)c(OC)cc3CC2=O)cc1OC | -0.313% [at 42.5 µM] (inactive) | –
27 | CCOc1ccc2nc3cc(N)ccc3c(N)c2c1 | -6.85% [at 42.5 µM] (inactive) | –
28 | OC/C=C/c1ccccc1 | -1.66% (inactive) | –
29 | FC1(F)C(F)(F)C(F)(F)C2(F)C(F)(C1(F)F)C(F)(F)C(F)(F)C1(F)C(F)(F)C(F)(F)C(F)(F)C(F)(F)C12F (stereo not given) | -5.98% (inactive) | –
30 | CC(=N\O)/C(C)=N/O | 2.43% (inactive) | –
31 | CCCCOCCOC(=O)COc1ccc(Cl)cc1Cl | 2.58% (inactive) | –
32 | CCCCCCCCCCCCCCCCOP(=O)([O-])OCC[N+](C)(C)C | -14% [at 42.5 µM] (inactive) | –
33 | CCCCCC(=O)OCCc1ccccc1 | 3.84% (inactive) | –
34 | NC1CCCCC1N (stereo not given) | – | inactive
35 | C[C@@H]1C[C@H]2O[C@@]3(O[C@@H]2C(C)(C)O)[C@H](O)[C@@]2(C)[C@@H]4CC[C@H]5C(C)(C)[C@@H](O[C@@H]6OC[C@@H](O)[C@H](O)[C@H]6O)CC[C@@]56C[C@@]46CC[C@]2(C)[C@@H]13 | 2.88% [at 42.5 µM] (inactive) | –
36 | Brc1ccc(Br)c(Br)c1 | – | inactive
37 | O=CN1CCCCC1 | 15% (inactive) | –
38 | Cc1ccc(C=O)cc1C | -0.424% (inactive) | –
39 | CCOC(=O)CC(=O)C(=O)OCC | -30.9% (inactive) | –
40 | CCCCN1C(=O)c2ccccc2C1=O | 5.5% (inactive) | –
